39 targets from the supplement of paper PMC10849652 can be followed below.

Targets with a hit are over-represented here; the source holds about 8,800 in all. About 0.5% of all pairs of compound and target were hits. Unmarked numbers belong to inactive results.

UniProt P27361, sequence (P27361 whole entry, looked up): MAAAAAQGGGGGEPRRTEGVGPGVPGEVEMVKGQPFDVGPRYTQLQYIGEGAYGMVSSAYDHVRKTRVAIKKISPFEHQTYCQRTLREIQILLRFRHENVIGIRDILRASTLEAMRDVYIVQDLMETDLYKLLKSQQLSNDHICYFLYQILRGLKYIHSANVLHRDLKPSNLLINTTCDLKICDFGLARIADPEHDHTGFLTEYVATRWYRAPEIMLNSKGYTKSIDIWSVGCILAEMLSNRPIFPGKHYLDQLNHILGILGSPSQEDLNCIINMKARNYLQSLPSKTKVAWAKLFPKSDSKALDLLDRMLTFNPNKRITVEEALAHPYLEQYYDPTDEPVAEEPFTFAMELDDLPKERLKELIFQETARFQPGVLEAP
UniProt P53667, sequence (P53667 whole entry, looked up): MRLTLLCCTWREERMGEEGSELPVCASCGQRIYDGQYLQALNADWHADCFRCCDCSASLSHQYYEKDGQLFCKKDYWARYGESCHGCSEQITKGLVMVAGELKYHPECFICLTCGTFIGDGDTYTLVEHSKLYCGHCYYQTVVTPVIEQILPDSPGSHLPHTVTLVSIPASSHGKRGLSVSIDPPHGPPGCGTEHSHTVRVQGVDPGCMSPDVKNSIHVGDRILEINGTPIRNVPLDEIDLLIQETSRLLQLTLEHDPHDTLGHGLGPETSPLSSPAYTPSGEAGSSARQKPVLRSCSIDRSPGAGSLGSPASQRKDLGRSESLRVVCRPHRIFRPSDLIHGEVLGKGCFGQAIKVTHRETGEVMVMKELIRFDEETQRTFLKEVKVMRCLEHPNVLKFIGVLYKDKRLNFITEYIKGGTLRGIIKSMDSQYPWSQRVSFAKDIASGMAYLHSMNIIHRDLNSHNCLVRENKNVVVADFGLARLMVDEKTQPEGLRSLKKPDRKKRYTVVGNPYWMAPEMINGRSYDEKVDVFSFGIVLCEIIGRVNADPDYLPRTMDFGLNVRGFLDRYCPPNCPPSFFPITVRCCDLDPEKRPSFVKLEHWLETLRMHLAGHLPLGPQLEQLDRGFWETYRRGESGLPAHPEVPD
UniProt Q9Y6R4, sequence (Q9Y6R4 whole entry, looked up): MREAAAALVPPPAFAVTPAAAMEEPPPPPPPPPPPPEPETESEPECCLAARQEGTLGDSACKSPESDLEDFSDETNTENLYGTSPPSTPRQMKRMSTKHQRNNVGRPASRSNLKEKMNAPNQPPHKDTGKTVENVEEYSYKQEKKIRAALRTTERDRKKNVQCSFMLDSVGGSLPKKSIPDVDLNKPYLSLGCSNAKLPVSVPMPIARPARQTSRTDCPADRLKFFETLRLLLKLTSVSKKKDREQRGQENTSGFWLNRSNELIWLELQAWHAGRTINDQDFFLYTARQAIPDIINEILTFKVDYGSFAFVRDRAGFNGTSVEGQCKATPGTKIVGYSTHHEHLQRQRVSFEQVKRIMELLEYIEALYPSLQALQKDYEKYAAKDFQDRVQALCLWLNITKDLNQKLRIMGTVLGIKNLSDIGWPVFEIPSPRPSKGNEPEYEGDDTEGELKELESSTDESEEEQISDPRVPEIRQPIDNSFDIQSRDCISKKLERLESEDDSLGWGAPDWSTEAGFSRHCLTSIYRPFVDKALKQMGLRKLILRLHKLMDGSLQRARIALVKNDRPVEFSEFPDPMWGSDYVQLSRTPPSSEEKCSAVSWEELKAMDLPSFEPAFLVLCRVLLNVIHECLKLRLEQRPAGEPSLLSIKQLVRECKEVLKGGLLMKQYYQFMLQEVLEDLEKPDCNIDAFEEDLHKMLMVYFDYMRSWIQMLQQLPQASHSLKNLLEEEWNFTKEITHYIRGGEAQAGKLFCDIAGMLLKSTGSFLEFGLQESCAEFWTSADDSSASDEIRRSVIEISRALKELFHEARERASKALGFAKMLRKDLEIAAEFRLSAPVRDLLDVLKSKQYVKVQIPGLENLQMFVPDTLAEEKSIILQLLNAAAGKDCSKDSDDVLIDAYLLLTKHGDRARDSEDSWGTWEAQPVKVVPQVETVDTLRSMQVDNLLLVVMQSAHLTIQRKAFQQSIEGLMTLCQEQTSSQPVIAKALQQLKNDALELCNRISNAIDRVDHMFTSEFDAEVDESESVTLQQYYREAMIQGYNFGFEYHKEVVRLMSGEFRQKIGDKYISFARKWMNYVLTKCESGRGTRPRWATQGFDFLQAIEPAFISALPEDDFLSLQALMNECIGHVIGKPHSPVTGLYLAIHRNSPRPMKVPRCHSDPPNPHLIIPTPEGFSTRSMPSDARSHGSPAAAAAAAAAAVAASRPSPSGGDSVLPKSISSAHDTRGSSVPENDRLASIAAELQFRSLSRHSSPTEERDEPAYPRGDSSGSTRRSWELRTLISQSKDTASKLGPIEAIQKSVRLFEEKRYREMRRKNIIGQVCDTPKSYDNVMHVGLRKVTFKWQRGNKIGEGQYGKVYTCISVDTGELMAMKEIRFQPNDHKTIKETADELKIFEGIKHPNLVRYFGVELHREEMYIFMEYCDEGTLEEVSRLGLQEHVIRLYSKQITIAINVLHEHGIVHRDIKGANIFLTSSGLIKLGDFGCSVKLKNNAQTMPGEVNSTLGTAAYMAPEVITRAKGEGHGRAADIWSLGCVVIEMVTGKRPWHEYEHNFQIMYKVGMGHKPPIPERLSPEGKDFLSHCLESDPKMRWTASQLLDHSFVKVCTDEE
UniProt Q5SRI9, sequence (Q5SRI9 whole entry, looked up): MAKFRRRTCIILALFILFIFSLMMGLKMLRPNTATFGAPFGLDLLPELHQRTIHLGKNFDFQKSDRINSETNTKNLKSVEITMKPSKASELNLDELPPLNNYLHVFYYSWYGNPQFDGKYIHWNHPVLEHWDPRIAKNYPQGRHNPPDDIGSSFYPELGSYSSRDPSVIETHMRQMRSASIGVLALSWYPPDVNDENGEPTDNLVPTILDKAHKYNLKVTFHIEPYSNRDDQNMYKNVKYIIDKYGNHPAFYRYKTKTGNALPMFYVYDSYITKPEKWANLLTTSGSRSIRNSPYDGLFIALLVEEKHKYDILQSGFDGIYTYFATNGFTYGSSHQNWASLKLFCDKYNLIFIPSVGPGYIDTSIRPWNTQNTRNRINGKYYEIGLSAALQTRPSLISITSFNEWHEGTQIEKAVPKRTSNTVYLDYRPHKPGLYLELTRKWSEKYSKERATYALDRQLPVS
UniProt O60244, sequence (O60244 whole entry, looked up): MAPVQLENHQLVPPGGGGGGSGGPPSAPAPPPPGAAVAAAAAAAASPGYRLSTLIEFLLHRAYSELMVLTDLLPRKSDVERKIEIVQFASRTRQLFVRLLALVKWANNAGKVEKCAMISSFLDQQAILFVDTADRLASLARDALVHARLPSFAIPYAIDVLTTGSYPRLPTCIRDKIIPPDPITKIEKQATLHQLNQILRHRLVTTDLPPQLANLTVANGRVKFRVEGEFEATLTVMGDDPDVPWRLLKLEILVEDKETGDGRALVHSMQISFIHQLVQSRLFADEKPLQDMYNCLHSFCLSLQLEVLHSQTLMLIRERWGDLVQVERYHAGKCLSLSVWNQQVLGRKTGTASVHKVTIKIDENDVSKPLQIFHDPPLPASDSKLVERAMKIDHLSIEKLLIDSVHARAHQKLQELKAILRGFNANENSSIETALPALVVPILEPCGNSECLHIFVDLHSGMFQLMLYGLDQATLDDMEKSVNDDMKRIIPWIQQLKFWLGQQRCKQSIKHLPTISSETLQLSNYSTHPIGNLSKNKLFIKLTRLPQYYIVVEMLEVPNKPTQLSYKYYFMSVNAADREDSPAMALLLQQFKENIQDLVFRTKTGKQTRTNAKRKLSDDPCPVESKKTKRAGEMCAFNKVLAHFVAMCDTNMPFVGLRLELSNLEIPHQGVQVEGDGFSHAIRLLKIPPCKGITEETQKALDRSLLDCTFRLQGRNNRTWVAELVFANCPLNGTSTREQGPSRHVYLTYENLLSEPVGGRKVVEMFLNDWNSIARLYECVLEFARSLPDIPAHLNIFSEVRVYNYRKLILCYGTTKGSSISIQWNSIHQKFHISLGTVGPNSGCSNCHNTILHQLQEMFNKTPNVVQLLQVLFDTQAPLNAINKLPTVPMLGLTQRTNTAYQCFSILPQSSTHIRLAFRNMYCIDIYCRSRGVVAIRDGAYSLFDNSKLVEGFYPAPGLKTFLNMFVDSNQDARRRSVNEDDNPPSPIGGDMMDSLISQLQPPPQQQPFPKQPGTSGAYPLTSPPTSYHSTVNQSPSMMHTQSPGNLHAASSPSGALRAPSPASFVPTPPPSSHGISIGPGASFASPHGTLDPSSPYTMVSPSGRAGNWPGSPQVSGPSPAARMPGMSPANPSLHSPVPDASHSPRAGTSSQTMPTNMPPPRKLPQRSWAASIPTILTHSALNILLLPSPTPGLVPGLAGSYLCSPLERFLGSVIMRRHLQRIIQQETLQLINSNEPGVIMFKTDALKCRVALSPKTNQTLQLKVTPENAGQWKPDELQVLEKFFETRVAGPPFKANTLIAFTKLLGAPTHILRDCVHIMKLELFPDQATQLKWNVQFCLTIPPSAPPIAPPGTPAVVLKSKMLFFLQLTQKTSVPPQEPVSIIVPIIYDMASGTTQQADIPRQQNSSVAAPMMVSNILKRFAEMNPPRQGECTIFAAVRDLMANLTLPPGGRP
UniProt Q8NF37, sequence (Q8NF37 whole entry, looked up): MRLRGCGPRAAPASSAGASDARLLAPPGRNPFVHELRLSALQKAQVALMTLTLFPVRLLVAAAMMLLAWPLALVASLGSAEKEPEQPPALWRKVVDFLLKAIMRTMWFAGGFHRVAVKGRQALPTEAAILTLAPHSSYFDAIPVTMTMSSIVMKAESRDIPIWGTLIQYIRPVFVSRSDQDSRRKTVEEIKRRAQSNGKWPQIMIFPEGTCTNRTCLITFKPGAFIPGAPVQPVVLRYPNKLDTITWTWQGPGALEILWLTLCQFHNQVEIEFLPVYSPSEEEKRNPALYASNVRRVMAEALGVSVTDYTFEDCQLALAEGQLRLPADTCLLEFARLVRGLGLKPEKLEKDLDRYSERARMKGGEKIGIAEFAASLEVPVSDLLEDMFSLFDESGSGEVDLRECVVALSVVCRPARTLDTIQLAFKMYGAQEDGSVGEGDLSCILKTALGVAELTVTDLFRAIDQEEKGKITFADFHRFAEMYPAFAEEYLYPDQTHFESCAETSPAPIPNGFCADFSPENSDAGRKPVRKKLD

Compound in the assay: CC(C)(O)CC(=O)NCCn1ccc2ncnc(Nc3ccc(Oc4cccc(C(F)(F)F)c4)c(Cl)c3)c21
Briefly: log2 fold change, soluble protein after heating vs DMSO (PISA); higher = thermal stabilisation; K562 lysate, 10 uM; active = over 0.2 and 3.5 SD of the protein, either way, in both replicates (recomputed). In outline:
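K562 pellets were dounce-homogenised in PBS pH 7.4 containing 1 mM MgCl2, and the crude extract, at 1 mg/mL protein, was exposed to 10 μM compound for 30 min. Aliquots were heated for 3 min across 48°C-58°C, pooled, brought to 0.5% NP-40 at 4°C and spun at 21,000xg for 90 min, with the supernatant taken as soluble protein. TMTpro 16plex LC-MS/MS with equalised channel sums quantified that protein. Values are log-two fold changes in thermal stability relative to solvent controls, taken from duplicates.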
On to MCMBP isoform 2 (UniProt Q9BTE3), for which the log2 fold change is 0.068. With MAP4K5 (UniProt Q9Y4K4) the figure was 0.002; with MACO1 (UniProt Q8N5G2), -0.04; with LEPROT (UniProt O15243), 0.054. As to KLHL12 isoform 2 (UniProt Q53G59), the log2 fold change was -0.032. With LSS (UniProt P48449) the figure was 0.072; with KIF4B (UniProt Q2VIQ3), -0.03; with MRPL27 (UniProt Q9P0M9), -0.025. Then MED25 isoform 3 (UniProt Q71SY5), with 0.045. For the target MAP7D3 (UniProt Q8IWC1), the log2 fold change is -0.019. Then MITD1 (UniProt Q8WV92), with 0.01. Then MED14 (UniProt O60244), with -0.022.

For the target LIMK2 isoform 3 (UniProt P53671), the log2 fold change was 0.018. Then LAMP1 (UniProt P11279), with -0.11. With MAPK3 (UniProt P27361), the log2 fold change was -0.018.

As to MRPL35 (UniProt Q9NZE8), the log2 fold change was 0.047.

Consider MAN2B2 (UniProt Q9Y2E5), for which the log2 fold change is 0.083. Turning to MAST2 (UniProt Q6P0Q8), the log2 fold change was -0.084.

With MGST3 (UniProt O14880), the log2 fold change is -0.046. With MAPK14 (UniProt Q16539) the figure was -0.008; with LRRC7 (UniProt Q96NW7), -0.073; with MIF4GD isoform 3 (UniProt A9UHW6), -0.014. With MME (UniProt P08473) the figure was -0.156; with MAP4K2 (UniProt Q12851), 0.108.

LIMK1 (UniProt P53667): the log2 fold change was -0.161. With MCUB (UniProt Q9NWR8) the figure was 0.045. Turning to METTL21A (UniProt Q8WXB1), the log2 fold change is -0.032.

Turning to MINDY1 isoform 3 (UniProt Q8N5J2), the log2 fold change is -0.121.

Consider MAP4 isoform 5 (UniProt P27816), for which the log2 fold change was -0.166. With MAPKAPK3 (UniProt Q16644), the log2 fold change is -0.003. With LPCAT1 (UniProt Q8NF37) the figure was -0.142.

Regarding MANEA (UniProt Q5SRI9), the log2 fold change was -0.1. Then MRPL30 isoform 2 (UniProt Q8TCC3), with -0.084; and KRIT1 (UniProt O00522), with -0.02; and LTN1 isoform 3 (UniProt O94822), with -0.066.

As for MAPK8 isoform 3 (UniProt P45983), the log2 fold change is 0.025. With MED10 (UniProt Q9BTT4) the figure was -0.055; with MAP3K4 (UniProt Q9Y6R4), 0.005. MAP4K4 isoform 6 (UniProt O95819): the log2 fold change is 0.027.
